Results on nine compounds are retold here after PubChem BioAssay (NCI).

Values joined by “and” are separate entries in the source; they are usually repeats but may differ in a detail not shown here. Identical values can stand only once. Compounds without any hit were thinned out: in the full panel of roughly 79,000, 15% have a hit. The source holds several records for some structures; these can differ, active in one and inactive in another. Active and inactive are the calls of the source. Cut-off read from the data, not from the text of the source: active = growth inhibition above about 70%; inactive = the rest.

A short description of test [1]: NCI Yeast Anticancer Drug Screen. Data for the rad50 strain (AID 155).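 Note: 0% = growth of vehicle-only cultures of the same strain.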 As to conditions: S. cerevisiae rad50 strain growth inhibition, stronger effect = higher value. In short, it runs like this:
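Genetically altered yeast (DNA repair pathway); compound treatment; growth inhibition vs vehicle ctrl.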

The nature of test [2]: NCI Yeast Anticancer Drug Screen. Data for the mec2-1 strain (AID 157). As to conditions: S. cerevisiae mec2-1 strain, stronger effect = higher value. In short, it runs like this:
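Compounds were applied to mec2-1 yeast cells. Their growth was then compared with that of vehicle-treated cultures to give growth inhibition.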

Test [3] is described as follows: NCI Yeast Anticancer Drug Screen. Data for the sgs1 mgt1 strain (AID 161).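 Note: 0% = growth of cultures given vehicle only.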 As to conditions: S. cerevisiae sgs1 mgt1 strain, stronger effect = higher value. An outline of the steps:
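This yeast growth screen uses a strain with defined DNA-repair lesions; compound-treated growth is compared with vehicle-treated growth.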

Test [4] can be described thus: NCI Yeast Anticancer Drug Screen. Data for the cln2 rad14 strain (AID 165).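 Note: 0% = growth equal to vehicle treated cultures.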 As to conditions: S. cerevisiae cln2 rad14 strain, stronger effect = higher value. An outline of the steps:
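Strain: cln2 rad14 yeast, altered in cell cycle control and DNA damage repair. Read-out: growth inhibition vs vehicle.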

A short description of test [5]: NCI Yeast Anticancer Drug Screen. Data for the bub3 strain (AID 167). As to conditions: S. cerevisiae bub3 mutant strain, stronger effect = higher value. An outline of the steps: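 Yeast carrying a defined mutation is treated with each compound, and growth is compared with that of vehicle-exposed cells to give inhibition.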
Test [6] can be described thus: NCI Yeast Anticancer Drug Screen. Data for the mlh1 rad18 strain (AID 175). As to conditions: S. cerevisiae mlh1 rad18 strain growth inhibition, stronger effect = higher value. In short, it runs like this: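 A repair-deficient yeast strain is exposed to test compound, and growth is scored relative to vehicle-treated controls.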
The mark [7] stands for this setting: at 5.0 µM (retest, dose inferred, filed as 0.5).
[8] abbreviates: at 50.0 µM (retest, dose inferred, filed as 5.0).

For `CC(C)(c1ccccc1)c1ccc(O)cc1`, the growth inhibition in test [1] (setting [7]) is -5% (inactive); in test [1] (setting [8]), 58% (inactive); in test [1] (at 50.0 µM) it was 98% (active); in test [2] (setting [7]), -38% (inactive); in test [2] (setting [8]) it was 88% (active); in test [2] (at 50.0 µM), 99% (active). In addition, the growth inhibition in test [3] (setting [7]) was -7% (inactive); in test [3] (setting [8]), 46% (inactive); in test [3] (at 50.0 µM) it was 99.7% (active); in test [4] (setting [7]), -9% (inactive); in test [4] (setting [8]), 71% (active); in test [4] (at 50.0 µM) it was 98.8% (active). In addition, the growth inhibition was -23% (inactive) in test [5] (setting [7]); 97% (active) in test [5] (setting [8]); 99.5% (active) in test [5] (at 50.0 µM); -8% (inactive) in test [6] (setting [7]); 97% (active) in test [6] (setting [8]); 99.5% (active) in test [6] (at 50.0 µM).

Consider `c1ccc(NC2=NCCN2)nc1`, for which the growth inhibition in test [1] (setting [7]) was -4% (inactive); in test [1] (setting [8]), 82% (active); in test [1] (at 50.0 µM), 14.4% (inactive); in test [2] (setting [7]), -26% (inactive); in test [2] (setting [8]), 99% (active); in test [2] (at 50.0 µM) it was 34.2% (inactive). In addition, the growth inhibition is 11% (inactive) in test [3] (setting [7]); 70% (active) in test [3] (setting [8]); 62.3% (inactive) in test [3] (at 50.0 µM); 24% (inactive) in test [4] (setting [7]); 49% (inactive) in test [4] (setting [8]); 0.35% (inactive) in test [4] (at 50.0 µM). Besides, the growth inhibition was -8% (inactive) in test [5] (setting [7]); 84% (active) in test [5] (setting [8]); 25.4% (inactive) in test [5] (at 50.0 µM); -13% (inactive) in test [6] (setting [7]); 98% (active) in test [6] (setting [8]); 15.2% (inactive) in test [6] (at 50.0 µM).

Consider `COc1ccc(C(Cc2ccc(Cl)c(Cl)c2)NCCO)cc1` (configuration not stated), for which the growth inhibition in test [1] (setting [7]) is -16% (inactive); in test [1] (setting [8]), 37% (inactive); in test [1] (at 50.0 µM), 75% (active); in test [2] (setting [7]), -5% (inactive); in test [2] (setting [8]) it was -1% (inactive); in test [2] (at 50.0 µM), 23.3% (inactive). For the same compound, the growth inhibition in test [3] (setting [7]) was -35% (inactive); in test [3] (setting [8]), 27% (inactive); in test [3] (at 50.0 µM), 31.1% (inactive); in test [4] (setting [7]) it was -2% (inactive); in test [4] (setting [8]), 10% (inactive); in test [4] (at 50.0 µM) it was 11.9% (inactive). In addition, the growth inhibition in test [5] (setting [7]) was 4% (inactive); in test [5] (setting [8]) it was 32% (inactive); in test [5] (at 50.0 µM), 59.1% (inactive); in test [6] (setting [7]), 3% (inactive); in test [6] (setting [8]), 48% (inactive); in test [6] (at 50.0 µM), 86.2% (active).

As for `CCC/C=[CH]/[Hg][Cl]`, the growth inhibition in test [1] (setting [7]) was 99% (active); in test [1] (setting [8]), 99% (active); in test [1] (at 50.0 µM), 99.2% (active); in test [2] (setting [7]) it was 100% (active); in test [2] (setting [8]), 100% (active); in test [2] (at 50.0 µM), 99.5% (active). Also, the growth inhibition was 100% (active) in test [3] (setting [7]); 99% (active) in test [3] (setting [8]); 99.5% (active) in test [3] (at 50.0 µM); 97% (active) in test [4] (setting [7]); 99% (active) in test [4] (setting [8]); 99.3% (active) in test [4] (at 50.0 µM). Also, the growth inhibition is 99% (active) in test [5] (setting [7]); 99% (active) in test [5] (setting [8]); 99.4% (active) in test [5] (at 50.0 µM); 100% (active) in test [6] (setting [7]); 99% (active) in test [6] (setting [8]); 99.4% (active) in test [6] (at 50.0 µM).

As to `CN(C)C(=O)Oc1c(Cl)cc(Cl)c(Cl)c1Cl`, the growth inhibition in test [1] (setting [7]) is 4% (inactive); in test [1] (setting [8]) it was 16% (inactive); in test [1] (at 50.0 µM), 13.9% (inactive); in test [2] (setting [7]) it was 1% (inactive); in test [2] (setting [8]), 9% (inactive); in test [2] (at 50.0 µM), -10.9% (inactive). Further, the growth inhibition in test [3] (setting [7]) is 6% (inactive); in test [3] (setting [8]) it was 12% (inactive); in test [3] (at 50.0 µM), 22% (inactive); in test [4] (setting [7]) it was 5% (inactive); in test [4] (setting [8]) it was 7% (inactive); in test [4] (at 50.0 µM), 36.1% (inactive). Further, the growth inhibition in test [5] (setting [7]) is 2% (inactive); in test [5] (setting [8]), 8% (inactive); in test [5] (at 50.0 µM), -36% (inactive); in test [6] (setting [7]) it was 19% (inactive); in test [6] (setting [8]), 28% (inactive); in test [6] (at 50.0 µM), 37.5% (inactive).

For `N.N.N.N.N.N#N.[Cl-].[Os+7]`, the growth inhibition in test [1] (setting [7]) was 18% (inactive); in test [1] (setting [8]), 78% (active); in test [1] (at 50.0 µM), 55.5% (inactive); in test [2] (setting [7]) it was 17% (inactive); in test [2] (setting [8]), 87% (active); in test [2] (at 50.0 µM) it was 59.4% (inactive). The growth inhibition in test [3] (setting [7]) was 33% (inactive); in test [3] (setting [8]), 90% (active); in test [3] (at 50.0 µM), 60.9% (inactive); in test [4] (setting [7]), 14% (inactive); in test [4] (setting [8]), 45% (inactive); in test [4] (at 50.0 µM) it was 57.4% (inactive). Moreover, the growth inhibition in test [5] (setting [7]) is 30% (inactive); in test [5] (setting [8]), 91% (active); in test [5] (at 50.0 µM), 59.1% (inactive); in test [6] (setting [7]) it was 31% (inactive); in test [6] (setting [8]) it was 89% (active); in test [6] (at 50.0 µM), 74% (active).

For `CN1c2cccc[c]2[Sn]([CH3])([CH3])[c]2ccccc21`, the growth inhibition is 98% (active) in test [1] (setting [7]); 99% (active) in test [1] (setting [8]); 99.4% (active) in test [1] (at 50.0 µM); 99% (active) in test [2] (setting [7]); 99% (active) in test [2] (setting [8]); 99.2% (active) in test [2] (at 50.0 µM). Further, the growth inhibition in test [3] (setting [7]) was 97% (active); in test [3] (setting [8]) it was 99% (active); in test [3] (at 50.0 µM) it was 99.5% (active); in test [4] (setting [7]), 77% (active); in test [4] (setting [8]), 100% (active); in test [4] (at 50.0 µM), 94% (active). Further, the growth inhibition in test [5] (setting [7]) was 7% (inactive); in test [5] (setting [8]), 99% (active); in test [5] (at 50.0 µM), 99.2% (active); in test [6] (setting [7]), 98% (active); in test [6] (setting [8]), 99% (active); in test [6] (at 50.0 µM), 99.3% (active).

With `CN1CCN(c2ccc([N+](=O)[O-])c3no[n+]([O-])c23)CC1`, the growth inhibition is 96% (active) and 97% (active) in test [1] (setting [7]); 99% (active) in test [1] (setting [8]); 99.2% (active) and 89.8% (active) in test [1] (at 50.0 µM); 52% (inactive) and 81% (active) in test [2] (setting [7]); 99% (active) in test [2] (setting [8]); 97.5% (active) and 93% (active) in test [2] (at 50.0 µM). Also, the growth inhibition was 82% (active) and 93% (active) in test [3] (setting [7]); 99% (active) in test [3] (setting [8]); 98.8% (active) and 91.3% (active) in test [3] (at 50.0 µM); 72% (active) and 46% (inactive) in test [4] (setting [7]); 97% (active) and 98% (active) in test [4] (setting [8]); 92.7% (active) and 84.6% (active) in test [4] (at 50.0 µM). In addition, the growth inhibition in test [5] (setting [7]) is 45% (inactive) and 65% (inactive); in test [5] (setting [8]) it was 99% (active) and 97% (active); in test [5] (at 50.0 µM) it was 98.2% (active) and 91.5% (active); in test [6] (setting [7]), 94% (active) and 97% (active); in test [6] (setting [8]), 99% (active); in test [6] (at 50.0 µM) it was 94.2% (active) and 90.2% (active).

Turning to `CC(C)CCCC(C)CCC1C(=O)NC(=O)NC1=O` (configuration not stated), the growth inhibition in test [1] (setting [7]) is 6% (inactive); in test [1] (setting [8]) it was 23% (inactive); in test [1] (at 50.0 µM), -6.75% (inactive) and 8.2% (inactive); in test [2] (setting [7]), -17% (inactive); in test [2] (setting [8]) it was 4% (inactive); in test [2] (at 50.0 µM), -0.5% (inactive) and -2.3% (inactive). Besides, the growth inhibition in test [3] (setting [7]) is -6% (inactive); in test [3] (setting [8]), 21% (inactive); in test [3] (at 50.0 µM), -8.05% (inactive) and 38.9% (inactive); in test [4] (setting [7]) it was -1% (inactive); in test [4] (setting [8]) it was 3% (inactive); in test [4] (at 50.0 µM), -31.1% (inactive) and -44.4% (inactive). Also, the growth inhibition in test [5] (setting [7]) is -3% (inactive); in test [5] (setting [8]), -3% (inactive); in test [5] (at 50.0 µM), -5.55% (inactive) and -18.1% (inactive); in test [6] (setting [7]) it was 13% (inactive); in test [6] (setting [8]) it was 48% (inactive); in test [6] (at 50.0 µM), 2.7% (inactive) and -0.7% (inactive).
